# Results taken from PubChem BioAssay AID1159580 (chemical genetic matrix, 2015).
# In all, about 5,500 compounds went through this assay and about 2,000 (36%) were called active. Inconclusive results (about 18%) are left out. The list shows a part of the results. Unmarked numbers belong to inactive results. No stated cut-off is given here; in the data, active means normalized growth mostly below about 0.91 (no sharp cut-off); inconclusive means no clear call, values can overlap the other calls; inactive means mostly above about 0.92.
# Experiment: chemical genetic growth profiling, strain panel (AID 1159580);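 further: tested at 20 µM; growth read once vehicle control cultures reached saturation at 30 °C; 1 = growth at the plate median or of vehicle wells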
# Conditions: growth OD
# [1] = S. cerevisiae deletion strains, locus YDL101C, strain DUN1, stronger effect = lower value
# [2] = S. cerevisiae deletion strains, locus YHR030C, strain SLT2, stronger effect = lower value
# [3] = S. cerevisiae deletion strains, locus YHR079C, strain IRE1, stronger effect = lower value
# [4] = S. cerevisiae deletion strains, locus YJL095W, strain BCK1, stronger effect = lower value
# [5] = S. cerevisiae deletion strains, locus YJR066W, strain TOR1, stronger effect = lower value
# [6] = S. cerevisiae deletion strains, locus YLR113W, strain HOG1, stronger effect = lower value
# [7] = S. cerevisiae deletion strains, locus YNL183C, strain NPR1, stronger effect = lower value
# [8] = S. cerevisiae deletion strains, locus YOR231W, strain MKK1, stronger effect = lower value
# [9] = S. cerevisiae deletion strains, locus YPL256C, strain CLN2, stronger effect = lower value
structure (smiles),measurement,setting,value
O=[N+]([O-])c1cccc(-c2csc(Nc3ccccc3Cl)n2)c1,normalized growth,"S. cerevisiae deletion strains, locus YAL013W, strain DEP1, stronger effect = lower value",0.94
same,normalized growth,"S. cerevisiae deletion strains, locus YBR229C, strain ROT2, stronger effect = lower value",0.966
same,normalized growth,[1],0.978
same,normalized growth,"S. cerevisiae deletion strains, locus YDR150W, strain NUM1, stronger effect = lower value",0.934
same,normalized growth,"S. cerevisiae deletion strains, locus YEL061C, strain CIN8, stronger effect = lower value",0.929
same,normalized growth,"S. cerevisiae deletion strains, locus YGR078C, strain PAC10, stronger effect = lower value",0.938
same,normalized growth,"S. cerevisiae deletion strains, locus YGR229C, strain SMI1, stronger effect = lower value",0.959
same,normalized growth,[2],0.418 (active)
same,normalized growth,"S. cerevisiae deletion strains, locus YHR087W, strain rtc3, stronger effect = lower value",0.955
same,normalized growth,"S. cerevisiae deletion strains, locus YJL187C, strain SWE1, stronger effect = lower value",1.01
same,normalized growth,"S. cerevisiae deletion strains, locus YJR043C, strain POL32, stronger effect = lower value",0.979
same,normalized growth,"S. cerevisiae deletion strains, locus YJR075W, strain HOC1, stronger effect = lower value",0.88 (active)
same,normalized growth,"S. cerevisiae deletion strains, locus YKL190W, strain CNB1, stronger effect = lower value",0.907 (active)
same,normalized growth,"S. cerevisiae deletion strains, locus YLR039C, strain RIC1, stronger effect = lower value",0.6 (active)
same,normalized growth,"S. cerevisiae deletion strains, locus YLR058C, strain SHM2 (second series), stronger effect = lower value",0.964
same,normalized growth,"S. cerevisiae deletion strains, locus YLR085C, strain ARP6, stronger effect = lower value",0.571 (active)
same,normalized growth,"S. cerevisiae deletion strains, locus YLR262C, strain YPT6, stronger effect = lower value",0.727 (active)
same,normalized growth,"S. cerevisiae deletion strains, locus YML094W, strain GIM5, stronger effect = lower value",0.818 (active)
same,normalized growth,"S. cerevisiae deletion strains, locus YMR219W, strain ESC1, stronger effect = lower value",0.964
same,normalized growth,"S. cerevisiae deletion strains, locus YMR263W, strain SAP30, stronger effect = lower value",0.945
same,normalized growth,"S. cerevisiae deletion strains, locus YNL153C, strain GIM3, stronger effect = lower value",0.972
same,normalized growth,"S. cerevisiae deletion strains, locus YNL298W, strain CLA4 (second series), stronger effect = lower value",0.82 (active)
same,normalized growth,"S. cerevisiae deletion strains, locus YNL322C, strain KRE1, stronger effect = lower value",0.977
same,normalized growth,"S. cerevisiae deletion strains, locus YNR030W, strain Alg12, stronger effect = lower value",0.811 (active)
same,normalized growth,"S. cerevisiae deletion strains, locus YOL006C, strain TOP1, stronger effect = lower value",0.638 (active)
same,normalized growth,"S. cerevisiae deletion strains, locus YPL055C, strain LGE1, stronger effect = lower value",0.715 (active)
same,normalized growth,"S. cerevisiae deletion strains, locus YPL241C, strain CIN2, stronger effect = lower value",0.82 (active)
same,normalized growth,"S. cerevisiae deletion strains, locus YPR135W, strain CTF4, stronger effect = lower value",0.795
same,normalized growth,"S. cerevisiae strains, strain wild type, stronger effect = lower value",0.915
O=[N+]([O-])c1ccc(-c2csc(Nc3ccncc3)n2)cc1,normalized growth,"S. cerevisiae deletion strains, locus YAR019C, strain CDC15, stronger effect = lower value",0.995
same,normalized growth,"S. cerevisiae deletion strains, locus YBL105C, strain PKC1, stronger effect = lower value",0.978
same,normalized growth,"S. cerevisiae deletion strains, locus YBR135W, strain CKS1, stronger effect = lower value",0.982
same,normalized growth,"S. cerevisiae deletion strains, locus YBR136W, strain MEC1, stronger effect = lower value",0.996
same,normalized growth,"S. cerevisiae deletion strains, locus YBR160W, strain CDC28, stronger effect = lower value",0.989
same,normalized growth,"S. cerevisiae deletion strains, locus YDL017W, strain CDC7, stronger effect = lower value",0.99
same,normalized growth,"S. cerevisiae deletion strains, locus YDL028C, strain MPS1, stronger effect = lower value",0.998
same,normalized growth,[1],0.99
same,normalized growth,"S. cerevisiae deletion strains, locus YDL108W, strain KIN28, stronger effect = lower value",0.979
same,normalized growth,"S. cerevisiae deletion strains, locus YDL132W, strain cdc53, stronger effect = lower value",0.982
same,normalized growth,"S. cerevisiae deletion strains, locus YDL214C, strain PRR2, stronger effect = lower value",0.941
same,normalized growth,"S. cerevisiae deletion strains, locus YDR052C, strain DBF4, stronger effect = lower value",0.992
same,normalized growth,"S. cerevisiae deletion strains, locus YDR054C, strain cdc34, stronger effect = lower value",0.977
same,normalized growth,"S. cerevisiae deletion strains, locus YDR226W, strain ADK1, stronger effect = lower value",0.985
same,normalized growth,"S. cerevisiae deletion strains, locus YDR477W, strain SNF1, stronger effect = lower value",0.992
same,normalized growth,"S. cerevisiae deletion strains, locus YER123W, strain YCK3, stronger effect = lower value",0.982
same,normalized growth,"S. cerevisiae deletion strains, locus YER133W, strain GLC7, stronger effect = lower value",0.987
same,normalized growth,"S. cerevisiae deletion strains, locus YFL009W, strain cdc4, stronger effect = lower value",0.981
same,normalized growth,"S. cerevisiae deletion strains, locus YFL029C, strain CAK1, stronger effect = lower value",1.01
same,normalized growth,"S. cerevisiae deletion strains, locus YFR003C, strain YPI1, stronger effect = lower value",0.98
same,normalized growth,"S. cerevisiae deletion strains, locus YFR019W, strain FAB1, stronger effect = lower value",0.984
same,normalized growth,"S. cerevisiae deletion strains, locus YFR028C, strain CDC14, stronger effect = lower value",0.996
same,normalized growth,"S. cerevisiae deletion strains, locus YGR040W, strain KSS1, stronger effect = lower value",0.978
same,normalized growth,"S. cerevisiae deletion strains, locus YGR052W, strain FMP48, stronger effect = lower value",1.01
same,normalized growth,"S. cerevisiae deletion strains, locus YGR092W, strain DBF2, stronger effect = lower value",0.908
same,normalized growth,[2],1
same,normalized growth,[3],1.01
same,normalized growth,"S. cerevisiae deletion strains, locus YHR082C, strain KSP1, stronger effect = lower value",1.08
same,normalized growth,"S. cerevisiae deletion strains, locus YHR205W, strain SCH9, stronger effect = lower value",0.923
same,normalized growth,"S. cerevisiae deletion strains, locus YIL147C, strain SLN1, stronger effect = lower value",0.991
same,normalized growth,[4],1.03
same,normalized growth,"S. cerevisiae deletion strains, locus YJL128C, strain PBS2, stronger effect = lower value",0.943
same,normalized growth,"S. cerevisiae deletion strains, locus YJL157C, strain FAR1, stronger effect = lower value",0.996
same,normalized growth,"S. cerevisiae deletion strains, locus YJR016C, strain ILV3, stronger effect = lower value",0.978
same,normalized growth,"S. cerevisiae deletion strains, locus YJR066W, strain TOR1 (second series), stronger effect = lower value",0.991
same,normalized growth,[5],0.968
same,normalized growth,"S. cerevisiae deletion strains, locus YKL048C, strain ELM1, stronger effect = lower value",0.976
same,normalized growth,"S. cerevisiae deletion strains, locus YKL067W, strain YNK1, stronger effect = lower value",0.941
same,normalized growth,"S. cerevisiae deletion strains, locus YKL101W, strain HSL1, stronger effect = lower value",0.98
same,normalized growth,"S. cerevisiae deletion strains, locus YKL193C, strain SDS22, stronger effect = lower value",0.988
same,normalized growth,"S. cerevisiae deletion strains, locus YKL203C, strain TOR2, stronger effect = lower value",1.07
same,normalized growth,[6],0.981
same,normalized growth,"S. cerevisiae deletion strains, locus YLR133W, strain CKI1, stronger effect = lower value",0.976
same,normalized growth,"S. cerevisiae deletion strains, locus YLR403W, strain SFP1, stronger effect = lower value",1.01
same,normalized growth,"S. cerevisiae deletion strains, locus YML070W, strain DAK1, stronger effect = lower value",0.991
same,normalized growth,"S. cerevisiae deletion strains, locus YMR001C, strain CDC5, stronger effect = lower value",0.993
same,normalized growth,"S. cerevisiae deletion strains, locus YMR205C, strain PFK2 (second series), stronger effect = lower value",0.973
same,normalized growth,"S. cerevisiae deletion strains, locus YMR277W, strain FCP1, stronger effect = lower value",0.989
same,normalized growth,"S. cerevisiae deletion strains, locus YNL006W, strain LST8, stronger effect = lower value",0.994
same,normalized growth,"S. cerevisiae deletion strains, locus YNL020C, strain ARK1, stronger effect = lower value",0.975
same,normalized growth,"S. cerevisiae deletion strains, locus YNL161W, strain CBK1, stronger effect = lower value",0.994
same,normalized growth,[7],1.02
same,normalized growth,"S. cerevisiae deletion strains, locus YNL207W, strain RIO2, stronger effect = lower value",0.984
same,normalized growth,"S. cerevisiae deletion strains, locus YNL222W, strain SSU72, stronger effect = lower value",0.996
same,normalized growth,"S. cerevisiae deletion strains, locus YNL307C, strain MCK1 (second series), stronger effect = lower value",0.976
same,normalized growth,"S. cerevisiae deletion strains, locus YOL078W, strain AVO1, stronger effect = lower value",0.986
same,normalized growth,"S. cerevisiae deletion strains, locus YOL136C, strain PFK27, stronger effect = lower value",0.979
same,normalized growth,"S. cerevisiae deletion strains, locus YOR061W, strain CKA2, stronger effect = lower value",0.957
same,normalized growth,"S. cerevisiae deletion strains, locus YOR119C, strain RIO1, stronger effect = lower value",1.01
same,normalized growth,[8],0.97
same,normalized growth,"S. cerevisiae deletion strains, locus YOR329C, strain SCD5, stronger effect = lower value",0.992
same,normalized growth,"S. cerevisiae deletion strains, locus YPL031C, strain PHO85, stronger effect = lower value",0.98
same,normalized growth,"S. cerevisiae deletion strains, locus YPL153C, strain RAD53, stronger effect = lower value",1
same,normalized growth,"S. cerevisiae deletion strains, locus YPL204W, strain HRR25, stronger effect = lower value",0.982
same,normalized growth,"S. cerevisiae deletion strains, locus YPL209C, strain IPL1, stronger effect = lower value",0.991
same,normalized growth,[9],1.03
same,normalized growth,"S. cerevisiae deletion strains, locus YPR025C, strain CCL1, stronger effect = lower value",0.985
same,normalized growth,"S. cerevisiae deletion strains, locus YPR106W, strain ISR1, stronger effect = lower value",0.98
same,normalized growth,"S. cerevisiae deletion strains, locus YPR111W, strain DBF20, stronger effect = lower value",0.969
same,normalized growth,"S. cerevisiae deletion strains, strain NNK1, stronger effect = lower value",0.996
same,normalized growth,"S. cerevisiae deletion strains, strain TSCII, stronger effect = lower value",1
O=C1CN=C(c2ccccc2Cl)c2cc([N+](=O)[O-])ccc2N1,normalized growth,[2],0.869
same,normalized growth,[3],0.965
same,normalized growth,[4],0.981
same,normalized growth,[5],0.945
same,normalized growth,[6],0.963
same,normalized growth,[7],0.9
same,normalized growth,[8],0.962
same,normalized growth,[9],0.924
